Shown are actives, neighbours in structure and some others; about 0.55% of the full set was active somewhere.
S-ASM inh: Inhibitors of Secretory Acid Sphingomyelinase (S-ASM): qHTS; Potency, µM (top dose mostly 57.5 µM), without a hit: at the top dose activity change, negative = inhibition, most hits filed as inhibitors; placental ASM, HMU-PC fluorogenic substrate, 60 min; AID 504937, 2011; 340,000 tested, 0.006% active
Target sequence (P17405 47-631 limits assumed): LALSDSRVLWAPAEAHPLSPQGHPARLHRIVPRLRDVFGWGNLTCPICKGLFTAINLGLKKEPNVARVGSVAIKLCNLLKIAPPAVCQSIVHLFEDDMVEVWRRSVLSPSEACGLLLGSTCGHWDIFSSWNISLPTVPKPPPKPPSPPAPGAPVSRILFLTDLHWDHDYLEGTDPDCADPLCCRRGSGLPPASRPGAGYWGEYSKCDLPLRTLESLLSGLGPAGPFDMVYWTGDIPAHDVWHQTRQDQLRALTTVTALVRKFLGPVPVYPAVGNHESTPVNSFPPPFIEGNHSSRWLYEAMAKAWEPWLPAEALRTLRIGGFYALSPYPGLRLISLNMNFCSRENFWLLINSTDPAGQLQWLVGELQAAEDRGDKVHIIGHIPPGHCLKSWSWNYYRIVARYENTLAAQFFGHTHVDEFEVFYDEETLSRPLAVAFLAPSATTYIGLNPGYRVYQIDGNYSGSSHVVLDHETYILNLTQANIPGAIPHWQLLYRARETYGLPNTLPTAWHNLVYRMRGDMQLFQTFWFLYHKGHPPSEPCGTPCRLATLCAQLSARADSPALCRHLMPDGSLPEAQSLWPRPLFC
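Steps: dispense placental human ASM, pin compound, wait 10 min at room temperature, add HMU-PC0 substrate at 9 uM final, incubate 60 min at 37 °C, add stop solution raising pH to 10, read fluorescence.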
Tb PFK inh: qHTS Assay to Find Inhibitors of T. brucei phosphofructokinase | 330,000 tested, 0.17% active | T. brucei PFK, ADP-Glo luminescence | ATP-dependent 6-phosphofructokinase (Trypanosoma brucei brucei), O15648 | AID 485367, 2010 | Potency, µM (top dose mostly 57.5 µM), for inactives: at the top dose activity, negative = inhibition, hits mostly inhibitors;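 also: 0% = uninhibited 1x PFK enzyme wells and -100% = no-enzyme wells; nearly all actives have a fitted effect of over 60% in size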
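Activity is normalized to no-enzyme wells (full inhibition) and 1.25 nM enzyme wells (no inhibition). Reaction: 0.5 mM F6P, 0.1 mM ATP, 45 min RT, ADP-Glo luminescence; concentration-response curves fitted and classed by quality.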
ERG-DNA inh: qHTS for Small Molecule Inhibitors of the ERG Ets/DNA interaction; Transcriptional regulator ERG (Homo sapiens), P11308; fluorescence polarization, His-ERG Ets domain / labelled DNA; Potency, µM (titrated, usually from 76.9 µM), for inactives: at the highest dose FP activity, negative = inhibition, usual class: inhibitors; 370,000 tested, 0.028% active; active = well fitted inhibition curve with a large enough effect in the polarisation, with a control signal flat; inconclusive = small, poorly fitted or top-dose-only effect, or effect the other way, or a change in a side signal; inactive = no such curve, though single readings can be large or run the other way; the % refers to the polarisation;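 also: polarization taken with two DNA probes labelled with fluorescein and Texas red; % of control where 0% means no effect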
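His-tagged ERG Ets domain (1 uM in the protein solution; 300mM KCl, 50mM Tris-HCl, 1mM EDTA, 1mM DTT, pH 7.5) received compound, then a probe mix of 5 nM fluorescein-DNA and 100nM Texas-615-DNA. Fluorescence polarization was read for both dyes.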
p53 reactivation: qHTS assay for re-activators of p53 using a Luc reporter; H1299 p53-A138V BP100-luciferase reporter, luminescence, 24 h; Potency, µM (series often up to 92.2 µM), without a hit: at the highest dose activity change, positive = activation, usual class: activators; 320,000 tested, 0.063% active; AID 504706, 2011; also: % of control where 0% means no effect; nearly all actives have a fitted effect of over 45% in size
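p53-null H1299 cells stably carrying temperature-sensitive p53-A138V and a BP100-luciferase reporter were pinned with compounds (4-point, 1:5 series) and held 24 hrs at 37 deg C. Luminescence was read 10 min after detection reagent.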
A-T KAP1 phos: qHTS Assay for Identifying a Potential Treatment of Ataxia-Telangiectasia | 320,000 tested, 0.19% active | F2112 A-T fibroblasts, KAP-1 phosphorylation AlphaLISA; neocarzinostatin DNA damage 30 min before lysis | Potency, µM (doses to about 57.5 µM), for inactives: top-dose activation, hits mostly activators | AID 485349, 2010; also: % of control where 0% means no effect; nearly all actives have a fitted effect of over 45% in size
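hTERT-immortalized A-T patient fibroblasts (F2112), 500 cells/well in OPTI-MEM, 1% FBS, got compounds for 60 min, then NCS for 30 min at 37C. Lysates were then assayed for phospho-KAP-1 by AlphaLISA (anti-pKAP1 donor, anti-KAP1 acceptor beads), 6 hr at 25C.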
GCN5L2 inh: qHTS Assay for Inhibitors of GCN5L2; Histone acetyltransferase KAT2A (Homo sapiens), Q92830; GCN5L2 HAT assay, ThioGlo1 CoA-SH fluorescence; Potency, µM (top dose mostly 58.9 µM), for inactives: top-dose activity change, negative = inhibition, hits mostly inhibitors; 390,000 tested, 0.21% active; AID 504327, 2011; also: % is scaled to controls: 0 for no effect and ±100 for the full control effect
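Compounds, pin-transferred from DMSO stocks, meet 20nM GCN5L2 for 15 min before the reaction begins with H3(1-25) peptide (75uM) and acetyl-CoA (70uM). Thiol-reactive ThioGlo1 reports CoA release over 20 min at room temperature.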
Active calls of the source: *; i = inactive; ? = inconclusive; . = no result given; ! = not confirmed by another sample; [ ] = another dose, or the depositor's remark. Unless noted, calls follow the shape of the dose curve; as a rule, active = well fitted curve in the direction sought with a large enough effect; inconclusive = small, poorly fitted or top-dose-only effect, or another doubt; inactive = no such curve, though single readings can be large; an effect the other way counts as inactive or inconclusive. Potency is read from the fitted curve at half-maximal effect.

SMILES | S-ASM inh | Tb PFK inh | ERG-DNA inh | p53 reactivation | A-T KAP1 phos | GCN5L2 inh
Cc1ccc(S(=O)(=O)NCC2CCC(C(=O)N(C)Cc3ccccc3)CC2)cc1 (stereo unspecified) | . | . | 0% | . | . | 1%
O=C1/C(=C\c2ccco2)CCC/C1=C\c1ccco1 | -7% | ? | 71% | 25µM* | 6% | ?
CCc1c(C)sc2c1CCN(C(=O)Nc1ccc(F)c(Cl)c1)C2c1ccc(F)cc1 (stereo unspecified) | . | . | 9% | . | . | -15%
C=C1CCN([C@@H](C)C(=O)OCc2cccc(C)c2)S(=O)(=O)c2ccccc21 | 0% | 3% | 0% | 1% | 3% | -9%
COc1cc(NC(=O)c2ccc(-c3nc(COc4ccccc4)c(C)o3)cc2)cc(OC)c1 | . | . | 2% | . | . | -6%
Cc1ccc(OCc2cc(C(=O)N3CC4C[C@@H]5CC3C[C@H](C4)C5)no2)cc1C | -1% | 1% | -11% | 28µM* | 1% | 0%
CCc1oc2ccccc2c1C(=O)c1cc(I)c(O)c(I)c1 | . | . | . | . | . | 8.9µM*
COC(=O)c1ccc(NC(=O)Cc2ccc(F)cc2)cc1 | -1% | -22% | 6% | -4% | -1% | -3%
CCN(CC)S(=O)(=O)c1nnc(NC(=O)COc2ccc(C)cc2)s1 | . | . | -1% | . | . | -4%
C=C1CCN([C@H](C(=O)OCc2ccc(C)cc2)C(C)C)S(=O)(=O)c2ccccc21 | -3% | 3% | 1% | 0% | 40µM* | -11%
CCC(=O)N1c2ccccc2CC1C(=O)NCc1cc(OC)ccc1OC (stereo unspecified) | . | . | -10% | . | . | -12%
O=C(O)C1=CC(=C(c2ccc(O)c(C(=O)O)c2)c2ccc(O)c(C(=O)O)c2)C=CC1=O | . | ? | . | -5% | 25% | 0.32µM*
CCN(C(=O)c1cc2c(=O)n3ccccc3nc2n1CCCOC)C1CCCCC1 | i | 0% | -1% | -6% | 28µM* | ?
CCCCCCNC(=O)N[C@@H](C(=O)NCCC[C@H]1CN2C(=NC[C@@H]2Cc2ccccc2)N1CCc1cccc(OC)c1)C(C)C | -1% | -17% | -7% | 7% | -10% | 40µM*
CC(=O)/C=C(\C)Nc1ccc(-c2cnc(-c3ccccc3)o2)cc1 | i | 2% | 1% | ? | 6% | 28µM*
CC(=O)c1cccc(N/C=C\C(=O)c2ccc(C)cc2)c1 | 44% | -2% | -6% | 35µM* | 5% | -4%
CC(C)N(C(=O)Cn1cc(S(=O)(=O)Cc2ccc(Br)cc2)c2ccccc21)C(C)C | . | . | 4% | . | . | -2%
Cc1ccc(-c2nc3sc(C(N)=O)c(N)c3c3c2CCCC3)cc1 | 333% | 0% | 3% | -10% | 21% | -26%
COc1cc(CCc2ccccc2)c(C(=O)O)c(O)c1CC=C(C)C | 9% | . | -4% | . | . | .
COc1cccc(-c2nnc(-c3ccco3)o2)c1 | 9% | 0% | -1% | 40µM* | 0% | 1%
O=C1/C(=C/N(C(=O)c2ccco2)c2ccc(Cl)cc2)Sc2ccccc21 | 42% | 4% | . | 28µM* | -12% | -4%
CC(C)c1nc(CN(C)C(=O)N[C@H](C(=O)N[C@@H](Cc2ccccc2)C[C@H](O)[C@H](Cc2ccccc2)NC(=O)OCc2cncs2)C(C)C)cs1 | . | -2% | . | . | . | 28µM*!
O=CN/C=C/c1cc(O)ccc1O | 0% | 30µM* | 0% | -10% | 0% | -13%
COc1ccc(N2CSC3=C(C#N)C(c4cccs4)CC(=O)N3C2)cc1 (stereo unspecified) | 3% | -26% | -5% | ? | ? | 13µM*
Cc1cccc(/C=C(\c2nc3ccccc3[nH]2)S(=O)(=O)c2ccccc2)c1 | 1% | -1% | 2% | -52% | 35µM* | -7%
SMILES | S-ASM inh | Tb PFK inh | ERG-DNA inh | p53 reactivation | A-T KAP1 phos | GCN5L2 inh
COc1ccc(N2CCN(C(=O)c3cc(NS(=O)(=O)c4ccc(F)cc4)ccn3)CC2)cc1 | . | . | 4% | . | . | -11%
O=C1CC(=O)N(Cc2ccco2)C(=O)N1 | -3% | 24µM* | ? | 0% | -1% | -17%
CC1=NN(C(C#N)c2ccc(F)cc2)C(C)(C)C1 (stereo unspecified) | 1% | 3% | 3% | 1% | 0% | 0%
CO[C@H]1OC2O[C@@]3(C)CC[C@H]4[C@H](C)CC[C@@H]([C@H]1C)[C@@]24OO3 (stereo partly specified) | . | . | . | . | . | 10%
O=C(c1ccc(F)cc1)N1CCc2c([nH]c3ccccc23)C1c1ccc(Cl)cc1 (stereo unspecified) | . | . | 4% | . | . | -20%
Cc1ccc(NC(=O)CCS(=O)(=O)c2ccc(Br)s2)c(Br)c1 | . | . | -1% | . | . | -3%
O=C(NCC1COCCO1)c1ccc2nc(Cc3cccc(Cl)c3)oc2c1 (stereo unspecified) | . | 15µM* | 2% | 9% | -19% | ?
COCCN(C(=S)Nc1c(C)cccc1C)C(C)c1ccco1 (stereo unspecified) | -1% | 3% | 4% | -2% | 20µM* | -8%
c1ccc(CSc2snnc2-c2ccccc2)cc1 | -4% | 6% | -1% | ? | 19% | 2%
Oc1ccc(C2=NN(c3ccccc3)C(c3ccc(F)cc3)C2)cc1 (stereo unspecified) | i | 1% | 6% | -12% | 24% | -11%
CCOc1c2ccc(C(=O)N[C@H](C)C3CCCCC3)cc2nn1CC | 25% | 1% | -7% | 23% | 6% | 0.89µM*
CCOC(=O)c1cc(-c2ccc(N3CCOCC3)cc2)nn1-c1ccc(F)cc1F | 28µM* | 10% | 8% | 1% | -8% | -4%
CCOC(=O)NN1C(=O)c2ccccc2NC1c1cccs1 (stereo unspecified) | 98% | -1% | 35µM* | -2% | -2% | -2%
COc1ccc(NC(=O)NCc2c(-n3cccc3)sc3c2CCCC3)c(OC)c1 | . | . | 0% | . | . | -6%
Cc1ccc2c(c1)[nH]c1c(=O)n(CCC3=CCCCC3)cnc12 | . | 2% | . | 19% | 3% | 2.5µM*
O=C(O)c1cc(O)ccc1O | 21% | . | 21% | . | . | .
COc1ccc(CCNC(=O)C2CCN(S(=O)(=O)c3c(C)noc3/C=C/c3ccc(C)cc3)CC2)cc1OC | . | . | -3% | . | . | 0%
CC1C/C(=C/c2ccco2)C(=O)/C(=C/c2ccco2)C1 (stereo unspecified) | . | ? | . | -21% | 8% | ?
CCCCc1ccc(NC(=O)CSc2nc3ccccc3nc2N2CCCCC2)cc1 | . | . | 3% | . | . | -23%
CCOC(=O)N1CCC(NC(=O)c2ccc3c(c2)sc2nc(-c4cccc(OC)c4)cn23)CC1 | . | 2% | . | ? | 13% | -10%
COc1ccc(NC(=S)NC(NC(=O)/C=C/c2ccccc2)C(Cl)(Cl)Cl)cc1 (stereo unspecified) | -6% | -5% | -9% | -5% | 2% | 1µM*

Screening results from PubChem.
